In ChEMBL document CHEMBL1961873, “Compounds: GSK PKIS; Assays: Nanosyn kinase panel” (2012):

How the values were obtained:
[1] = target: Death-associated protein kinase 1 (Homo sapiens) (UniProt P53355); settings: at 1 µM;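 also: each value is a mean inhibition figure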
[2] = target: T1, Serine/threonine-protein kinase DCLK2 (Homo sapiens) (UniProt Q8N568); settings: at 0.1 µM
T1 sequence (whole entry): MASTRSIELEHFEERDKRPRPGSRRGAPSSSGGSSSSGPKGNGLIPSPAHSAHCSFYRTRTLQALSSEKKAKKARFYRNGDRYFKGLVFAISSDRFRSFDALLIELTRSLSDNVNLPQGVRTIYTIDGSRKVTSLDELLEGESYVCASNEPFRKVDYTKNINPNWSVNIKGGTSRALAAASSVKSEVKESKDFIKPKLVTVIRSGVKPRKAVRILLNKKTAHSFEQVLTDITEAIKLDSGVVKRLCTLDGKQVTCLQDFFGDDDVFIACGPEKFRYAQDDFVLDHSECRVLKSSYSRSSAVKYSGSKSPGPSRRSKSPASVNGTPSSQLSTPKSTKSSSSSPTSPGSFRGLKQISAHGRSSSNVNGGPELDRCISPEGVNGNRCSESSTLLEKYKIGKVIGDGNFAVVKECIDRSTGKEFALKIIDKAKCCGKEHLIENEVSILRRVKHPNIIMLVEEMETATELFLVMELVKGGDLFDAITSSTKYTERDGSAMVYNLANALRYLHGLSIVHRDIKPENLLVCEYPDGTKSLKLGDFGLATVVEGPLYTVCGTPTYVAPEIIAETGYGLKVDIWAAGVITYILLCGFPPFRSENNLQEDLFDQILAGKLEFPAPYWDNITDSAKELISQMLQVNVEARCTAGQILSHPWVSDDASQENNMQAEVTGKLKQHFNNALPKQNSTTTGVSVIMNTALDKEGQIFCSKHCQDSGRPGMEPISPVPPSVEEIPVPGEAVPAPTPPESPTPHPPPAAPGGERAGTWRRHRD

[3] = target: T1, Serine/threonine-protein kinase DCLK2 (Homo sapiens); settings: at 1 µM
[4] = target: MAP kinase-activated protein kinase 2 (Homo sapiens) (UniProt P49137); settings: at 0.1 µM
Chain of MAP kinase-activated protein kinase 2 (Homo sapiens) (P49137 whole entry, looked up): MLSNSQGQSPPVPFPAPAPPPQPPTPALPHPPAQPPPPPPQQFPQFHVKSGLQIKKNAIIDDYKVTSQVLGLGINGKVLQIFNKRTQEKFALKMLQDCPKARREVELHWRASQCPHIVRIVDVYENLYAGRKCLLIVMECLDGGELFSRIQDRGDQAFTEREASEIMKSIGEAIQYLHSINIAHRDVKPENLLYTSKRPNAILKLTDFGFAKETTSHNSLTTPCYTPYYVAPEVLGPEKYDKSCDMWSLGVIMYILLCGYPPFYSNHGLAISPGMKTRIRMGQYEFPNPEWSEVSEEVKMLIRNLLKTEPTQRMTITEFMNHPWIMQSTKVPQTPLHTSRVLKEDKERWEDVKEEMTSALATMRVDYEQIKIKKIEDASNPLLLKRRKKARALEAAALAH

[5] = target: MAP kinase-activated protein kinase 2 (Homo sapiens) (UniProt P49137); settings: at 1 µM
[6] = target: MAP kinase-activated protein kinase 3 (Homo sapiens) (UniProt Q16644); settings: at 0.1 µM
Chain of MAP kinase-activated protein kinase 3 (Homo sapiens) (Q16644 whole entry, looked up): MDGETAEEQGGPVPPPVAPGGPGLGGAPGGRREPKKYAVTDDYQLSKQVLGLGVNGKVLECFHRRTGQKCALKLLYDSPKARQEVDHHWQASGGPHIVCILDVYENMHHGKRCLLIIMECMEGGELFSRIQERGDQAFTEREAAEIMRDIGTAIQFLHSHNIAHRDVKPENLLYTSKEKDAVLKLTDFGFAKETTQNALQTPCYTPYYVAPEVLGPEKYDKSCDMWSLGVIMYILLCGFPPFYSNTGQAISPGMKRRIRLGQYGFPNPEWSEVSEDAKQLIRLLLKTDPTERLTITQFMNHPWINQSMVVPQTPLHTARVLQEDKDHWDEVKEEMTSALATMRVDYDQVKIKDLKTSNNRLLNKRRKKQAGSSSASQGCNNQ

[7] = target: MAP kinase-activated protein kinase 3 (Homo sapiens) (UniProt Q16644); settings: at 1 µM
[8] = target: Serine/threonine-protein kinase MARK1 (Homo sapiens) (UniProt Q9P0L2); settings: at 0.1 µM
Chain of Serine/threonine-protein kinase MARK1 (Homo sapiens) (Q9P0L2 whole entry, looked up): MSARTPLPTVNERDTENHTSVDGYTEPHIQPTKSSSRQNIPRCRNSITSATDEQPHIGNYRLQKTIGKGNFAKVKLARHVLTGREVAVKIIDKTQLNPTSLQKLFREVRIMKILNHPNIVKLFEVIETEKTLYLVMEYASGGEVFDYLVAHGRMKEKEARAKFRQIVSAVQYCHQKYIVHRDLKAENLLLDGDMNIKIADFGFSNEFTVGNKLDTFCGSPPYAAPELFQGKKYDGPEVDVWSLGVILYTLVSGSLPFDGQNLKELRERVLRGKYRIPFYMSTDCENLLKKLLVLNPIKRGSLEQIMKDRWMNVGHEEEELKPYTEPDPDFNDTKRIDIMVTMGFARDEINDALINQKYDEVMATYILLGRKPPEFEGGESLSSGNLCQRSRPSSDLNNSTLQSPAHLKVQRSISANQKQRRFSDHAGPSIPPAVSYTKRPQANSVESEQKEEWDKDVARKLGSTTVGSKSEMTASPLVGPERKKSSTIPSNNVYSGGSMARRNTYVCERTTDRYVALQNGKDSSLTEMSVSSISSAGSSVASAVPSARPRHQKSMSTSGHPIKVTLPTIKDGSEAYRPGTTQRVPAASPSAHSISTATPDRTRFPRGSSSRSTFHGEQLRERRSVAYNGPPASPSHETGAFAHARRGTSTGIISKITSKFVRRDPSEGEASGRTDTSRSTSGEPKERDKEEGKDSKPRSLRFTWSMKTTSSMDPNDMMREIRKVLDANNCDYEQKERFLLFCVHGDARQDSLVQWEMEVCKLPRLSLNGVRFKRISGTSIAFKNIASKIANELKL

[9] = target: Serine/threonine-protein kinase MARK1 (Homo sapiens) (UniProt Q9P0L2); settings: at 1 µM
[10] = target: MAP/microtubule affinity-regulating kinase 3 (Homo sapiens) (UniProt P27448); settings: at 0.1 µM;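 also: mean percent inhibition of MARK3 kinase activity, measured within the GSK PKIS screening panel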
Chain of MAP/microtubule affinity-regulating kinase 3 (Homo sapiens) (P27448 whole entry, looked up): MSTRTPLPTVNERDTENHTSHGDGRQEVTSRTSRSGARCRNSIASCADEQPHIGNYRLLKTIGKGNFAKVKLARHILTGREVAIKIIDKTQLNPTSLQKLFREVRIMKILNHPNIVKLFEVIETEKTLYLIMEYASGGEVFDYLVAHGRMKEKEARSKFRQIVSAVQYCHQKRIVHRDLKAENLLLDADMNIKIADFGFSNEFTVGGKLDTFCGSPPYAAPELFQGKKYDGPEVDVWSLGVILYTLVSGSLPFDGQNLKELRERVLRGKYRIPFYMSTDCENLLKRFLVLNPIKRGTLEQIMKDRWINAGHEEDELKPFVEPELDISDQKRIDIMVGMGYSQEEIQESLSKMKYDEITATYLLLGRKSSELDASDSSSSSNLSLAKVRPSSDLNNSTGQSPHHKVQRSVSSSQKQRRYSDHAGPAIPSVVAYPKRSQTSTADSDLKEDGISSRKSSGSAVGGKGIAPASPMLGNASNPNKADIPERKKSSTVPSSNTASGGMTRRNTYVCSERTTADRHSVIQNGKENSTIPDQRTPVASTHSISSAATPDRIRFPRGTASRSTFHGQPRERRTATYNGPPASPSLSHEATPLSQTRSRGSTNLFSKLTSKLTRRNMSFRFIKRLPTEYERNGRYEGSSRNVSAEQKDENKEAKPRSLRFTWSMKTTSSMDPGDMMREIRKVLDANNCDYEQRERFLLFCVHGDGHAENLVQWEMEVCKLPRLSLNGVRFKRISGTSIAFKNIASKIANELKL

Chain of Death-associated protein kinase 1 (Homo sapiens) (P53355 whole entry, looked up): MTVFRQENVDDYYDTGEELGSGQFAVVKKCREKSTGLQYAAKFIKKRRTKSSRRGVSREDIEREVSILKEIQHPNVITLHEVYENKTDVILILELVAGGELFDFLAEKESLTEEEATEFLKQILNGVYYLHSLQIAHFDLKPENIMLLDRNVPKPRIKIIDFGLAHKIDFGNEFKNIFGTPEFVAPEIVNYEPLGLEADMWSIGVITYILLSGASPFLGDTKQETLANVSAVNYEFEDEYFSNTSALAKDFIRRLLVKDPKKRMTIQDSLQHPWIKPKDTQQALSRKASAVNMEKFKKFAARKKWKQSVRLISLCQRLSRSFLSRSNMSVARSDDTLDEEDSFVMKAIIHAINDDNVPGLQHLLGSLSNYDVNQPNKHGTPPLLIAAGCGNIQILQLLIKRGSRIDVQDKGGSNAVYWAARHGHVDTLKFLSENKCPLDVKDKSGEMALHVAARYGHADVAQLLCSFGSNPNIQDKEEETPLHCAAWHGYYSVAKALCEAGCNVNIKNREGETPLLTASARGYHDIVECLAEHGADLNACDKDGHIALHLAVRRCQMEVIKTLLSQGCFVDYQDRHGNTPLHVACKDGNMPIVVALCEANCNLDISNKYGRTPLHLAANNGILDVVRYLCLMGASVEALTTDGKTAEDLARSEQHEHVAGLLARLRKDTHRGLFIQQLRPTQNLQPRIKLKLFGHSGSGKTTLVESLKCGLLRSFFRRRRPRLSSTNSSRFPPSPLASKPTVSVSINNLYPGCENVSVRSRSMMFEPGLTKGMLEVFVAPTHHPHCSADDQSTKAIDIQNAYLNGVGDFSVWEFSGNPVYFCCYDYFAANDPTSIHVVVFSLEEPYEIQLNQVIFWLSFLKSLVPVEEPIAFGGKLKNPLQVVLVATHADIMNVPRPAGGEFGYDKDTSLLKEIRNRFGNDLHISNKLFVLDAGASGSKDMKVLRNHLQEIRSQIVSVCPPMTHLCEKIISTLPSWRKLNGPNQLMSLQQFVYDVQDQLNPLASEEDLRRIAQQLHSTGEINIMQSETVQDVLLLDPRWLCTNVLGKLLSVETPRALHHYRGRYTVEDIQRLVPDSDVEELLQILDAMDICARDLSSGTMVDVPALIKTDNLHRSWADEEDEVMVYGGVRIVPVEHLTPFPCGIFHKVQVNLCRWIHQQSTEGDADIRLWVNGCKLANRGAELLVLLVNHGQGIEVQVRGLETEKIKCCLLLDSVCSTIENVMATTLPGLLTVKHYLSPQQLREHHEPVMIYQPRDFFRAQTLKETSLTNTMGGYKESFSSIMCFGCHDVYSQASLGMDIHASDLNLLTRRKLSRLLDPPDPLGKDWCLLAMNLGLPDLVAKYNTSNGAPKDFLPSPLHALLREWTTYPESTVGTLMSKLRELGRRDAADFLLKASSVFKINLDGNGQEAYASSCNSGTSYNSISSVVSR

## NS(=O)(=O)c1ccc(Nc2ncc(-c3ccccc3)o2)cc1
[1]
  inhibition: 4.56%
[2]
  inhibition: 1.31%
[3]
  inhibition: 1.65%
[4]
  inhibition: 1.62%
[5]
  inhibition: 1.99%
[6]
  inhibition: 2.89%
[7]
  inhibition: 2.39%
[8]
  inhibition: 3.62%
[9]
  inhibition: 12.9%
[10]
  inhibition: 4.38%

## COc1ccc2[nH]c3c4[nH]c5ccc(OC)cc5c4c4c(c3c2c1)C(=O)NC4=O
[1]
  inhibition: 24.8%
[2]
  inhibition: 1.24%
[3]
  inhibition: 2.81%
[4]
  inhibition: 2.61%
[5]
  inhibition: 5.29%
[6]
  inhibition: 5.01%
[7]
  inhibition: 6.04%
[8]
  inhibition: 7.99%
[9]
  inhibition: 38.8%
[10]
  inhibition: 3.92%

## Fc1ccc(-c2nn3ccccc3c2-c2ccncc2)cc1
[1]
  inhibition: 0.99%
[2]
  inhibition: 1.01%
[3]
  inhibition: -2.66%
[4]
  inhibition: 0.22%
[5]
  inhibition: 0%
[6]
  inhibition: 14.4%
[7]
  inhibition: 28.4%
[8]
  inhibition: 1.76%
[9]
  inhibition: 2.2%
[10]
  inhibition: 1%

## COc1ccc(-c2oc3ncnc(N)c3c2-c2ccc(NC(=O)Nc3cc(C(F)(F)F)ccc3F)cc2)cc1
[1]
  inhibition: 4.78%
[2]
  inhibition: 1.65%
[3]
  inhibition: 6.21%
[4]
  inhibition: 2.26%
[5]
  inhibition: 2.83%
[6]
  inhibition: 4.08%
[7]
  inhibition: 16.3%
[8]
  inhibition: 3.02%
[9]
  inhibition: 6.8%
[10]
  inhibition: 0.75%

## COc1cc(Nc2nccc(Nc3ccc4c(C)n[nH]c4c3)n2)cc(OC)c1OC
[1]
  inhibition: 2.65%
[2]
  inhibition: -0.29%
[3]
  inhibition: 2.5%
[4]
  inhibition: 0.91%
[5]
  inhibition: 0.86%
[6]
  inhibition: 1.05%
[7]
  inhibition: 1.36%
[8]
  inhibition: 2.59%
[9]
  inhibition: 8.82%
[10]
  inhibition: 3.33%

## CCn1cc(-c2ccnc3[nH]ccc23)c(-c2cccc(NC(=O)Nc3ccc(OCc4ccccc4)cc3)c2)n1
[1]
  inhibition: 1.12%
[2]
  inhibition: -1.87%
[3]
  inhibition: -0.63%
[4]
  inhibition: -0.39%
[5]
  inhibition: -0.71%
[6]
  inhibition: 0.57%
[7]
  inhibition: 1.13%
[8]
  inhibition: 0.74%
[9]
  inhibition: 3.68%
[10]
  inhibition: 1.29%

## CCc1nn2ncccc2c1-c1ccnc(NC2CC2)n1
[1]
  inhibition: 1.38%
[2]
  inhibition: -1.54%
[3]
  inhibition: 2.15%
[4]
  inhibition: 1.44%
[5]
  inhibition: 2.07%
[6]
  inhibition: 1.73%
[7]
  inhibition: 2.3%
[8]
  inhibition: 0.89%
[9]
  inhibition: 2.47%
[10]
  inhibition: 0.47%

## CNC(=O)c1cncc(/C=C/c2ccccc2Cl)c1
[1]
  inhibition: 1.77%
[2]
  inhibition: 0.59%
[3]
  inhibition: -3.35%
[4]
  inhibition: 0.55%
[5]
  inhibition: 1.05%
[6]
  inhibition: 0.66%
[7]
  inhibition: -0.89%
[8]
  inhibition: 1.46%
[9]
  inhibition: 5.24%
[10]
  inhibition: 1.01%

## CC(=O)Nc1cccc(C#Cc2cncnc2Nc2ccc(OCc3cccc(F)c3)c(Cl)c2)c1
[1]
  inhibition: -5.4%
[2]
  inhibition: 2.03%
[3]
  inhibition: -0.73%
[4]
  inhibition: -2.08%
[5]
  inhibition: -2.08%
[6]
  inhibition: -4.18%
[7]
  inhibition: -2.89%
[8]
  inhibition: 1.42%
[9]
  inhibition: 0.83%
[10]
  inhibition: 3.81%

## CCn1c(-c2nonc2N)nc2c(C#CC(C)(C)O)ncc(OC3CCNCC3)c21
[1]
  inhibition: 5.68%
[2]
  inhibition: 0.06%
[3]
  inhibition: 3.29%
[4]
  inhibition: 1.3%
[5]
  inhibition: 3.78%
[6]
  inhibition: 3.98%
[7]
  inhibition: 4.41%
[8]
  inhibition: 20.8%
[9]
  inhibition: 74.1%
[10]
  inhibition: 21.2%

## COc1ccc(CNC(=O)c2ccc(-c3cc(-c4nnc(C)o4)ccc3C)cc2)cc1
[1]
  inhibition: 10.2%
[2]
  inhibition: 1.92%
[3]
  inhibition: 2.89%
[4]
  inhibition: 4.31%
[5]
  inhibition: 5.53%
[6]
  inhibition: 14.5%
[7]
  inhibition: 29.3%
[8]
  inhibition: 1.53%
[9]
  inhibition: 2.91%
[10]
  inhibition: 1.55%

## NS(=O)(=O)c1ccc(N/N=C2\C(=O)Nc3ccc4ncccc4c32)cc1
[1]
  inhibition: 63%
[2]
  inhibition: -1.4%
[3]
  inhibition: 7.76%
[4]
  inhibition: 0.89%
[5]
  inhibition: 1.9%
[6]
  inhibition: 2.79%
[7]
  inhibition: 3.84%
[8]
  inhibition: 12.8%
[9]
  inhibition: 52.9%
[10]
  inhibition: 8.25%

## Nc1nc(-c2ccc(F)cc2)c(-c2ccc3ncccc3n2)s1
[1]
  inhibition: 4.25%
[2]
  inhibition: 1.89%
[3]
  inhibition: 1.19%
[4]
  inhibition: 2.16%
[5]
  inhibition: 1.53%
[6]
  inhibition: 11.3%
[7]
  inhibition: 24.6%
[8]
  inhibition: 4.82%
[9]
  inhibition: 7.14%
[10]
  inhibition: 3.4%

## Cc1cccc(Nc2ncc(-c3ccccc3)o2)c1
[1]
  inhibition: 3.39%
[2]
  inhibition: -0.51%
[3]
  inhibition: 1.2%
[4]
  inhibition: 1.15%
[5]
  inhibition: 3.82%
[6]
  inhibition: 3.13%
[7]
  inhibition: 4.32%
[8]
  inhibition: 2.41%
[9]
  inhibition: 8.07%
[10]
  inhibition: 3.98%

## Cc1ccc2c(-c3ccnc(Nc4ccccc4)n3)c(-c3ccc(F)cc3)nn2n1
[1]
  inhibition: 5.85%
[2]
  inhibition: 1.21%
[3]
  inhibition: 1.97%
[4]
  inhibition: 1.27%
[5]
  inhibition: 1.49%
[6]
  inhibition: 32.5%
[7]
  inhibition: 36%
[8]
  inhibition: 2.17%
[9]
  inhibition: 2.96%
[10]
  inhibition: 3.81%

## Nc1nc(-c2cccc(Cl)c2)c(-c2ccc3ncccc3n2)s1
[1]
  inhibition: 15.4%
[2]
  inhibition: 1.69%
[3]
  inhibition: 1.16%
[4]
  inhibition: 4.89%
[5]
  inhibition: 6.05%
[6]
  inhibition: 13.6%
[7]
  inhibition: 23.9%
[8]
  inhibition: 5.51%
[9]
  inhibition: 4.17%
[10]
  inhibition: 2.28%
